In PubChem BioAssay (NCATS):
Inconclusive results are not listed. A number with no mark means an inactive call. Activity calls are given as the source filed them. The call rests on the fitted dose curve; in most records, active means well fitted cell-killing curve with a large enough effect; inconclusive means small, poorly fitted or top-dose-only effect, or effect the other way; inactive means no such curve, though single readings can be large or run the other way.

Key:
[1] = Viability qHTS for spleen associated tyrosine kinase inhibitor (SYKi) naive MV4-11 cells (AID 1963823); further: nearly all actives have a fitted effect of over 40% in size
Method in brief: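 Viability of MV4-11 AML cells lacking prior SYK inhibitor exposure is scored by CellTiter-Glo luminescence following 72 hr compound incubation at 37 C, 5% CO2, seeded at 500 cells per well.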

[2] = Viability qHTS for spleen associated tyrosine kinase inhibitor (SYKi) drug resistant MV4-11 cells (AID 1963824); further: nearly all actives have a fitted effect of over 35% in size
Method in brief: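 CellTiter-Glo luminescence, read 10 min after reagent addition, reports viability after a 72 hr compound exposure. Cells are an MV4-11 line made resistant to SYK inhibition, seeded at 500 per well onto compound-containing plates.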
Potency means the concentration at half of the fitted maximal effect.

| Compound | Potency [1] | Potency [2] | viability (% of control) [1] | viability, % of control [2] |
| --- | --- | --- | --- | --- |
| CC1=C(COC2OC(CO)C(O)C(O)C2O)C(C(CO)C(=O)O)CC1 (stereo not given) | inactive | inactive |  |  |
| CC1=CC(=O)CC(C)(C)C1CCC(C)O[C@@H]1O[C@H](CO[C@@H]2OC[C@@H](O)[C@H](O)[C@H]2O)[C@@H](O)[C@H](O)[C@H]1O (stereo not given in full) | inactive | inactive |  |  |
| O=C(c1c2ccccc2cc2ccccc12)N1CCC(N2CCC[C@@H](C(=O)N3CCOCC3)C2)CC1 | inactive | 16400 nM (active) |  |  |
| Cc1onc(-c2c(F)cccc2Cl)c1C(=O)N[C@@H]1C(=O)N2[C@@H]1SC(C)(C)[C@@H]2C(=O)O | inactive | 13000 nM (active) |  |  |
| COC(=O)c1ccccc1O[C@@H]1O[C@H](CO[C@@H]2OC[C@@H](O)[C@H](O)[C@H]2O)[C@@H](O)[C@H](O)[C@H]1O | inactive | inactive |  |  |
| C=CC(C)(O)CC/C=C(\C)C(=O)OCC1OC(OC2CCC3(C)C(CCC4(C)C3CC=C3C5CC(C)(C)C(O)CC5(C(=O)O)CCC34C)C2(C)C)C(O)C(OC2OC(CO)C(O)C(OC3OC(CO)C(O)C(OC4OC(COC5OC(CO)C(O)C(O)C5O)C(O)C(O)C4O)C3O)C2O)C1O (stereo not given) |  |  | 99.5% [at 9.25 µM] | 108% [at 9.25 µM] |
| Cc1ccc(-c2c(-c3nn(C)c4ncnc(N5CCC(N6CCCCC6)C5)c34)cnn2C)cc1 (stereo not given) | 16400 nM (active) | inactive |  |  |
| C=CC1C(O[C@@H]2O[C@H](CO)[C@@H](O)[C@H](O)[C@H]2O)OC=C(C(=O)OC)C1Cc1nccc2c1[nH]c1ccccc12 (stereo not given in full) | inactive | 3990 nM (active) |  |  |
| CC1(C)CCC2(C(=O)OC3OC(COC4OC(CO)C(O)C(O)C4O)C(O)C(O)C3O)CCC3(C)C(=CCC4C5(C)CCC(OC6OCC(O)C(O)C6O)C(C)(C)C5CCC43C)C2C1O (stereo not given) |  |  | 56.1% [at 9.25 µM] | 90.4% [at 9.25 µM] |
| OC[C@H]1O[C@@H](OCCc2ccc(O)cc2)[C@H](O)[C@@H](O)[C@@H]1O | inactive | inactive |  |  |
| COc1ccc2c(c1)CN(C(=O)CCN1CCC(Cc3ccccc3)CC1)CCS2 | 8930 nM (active) | 8930 nM (active) |  |  |
| Cc1cc(-c2nc(C(=O)Nc3cn(C4CCOCC4)nc3C(N)=O)co2)ccn1 | 46.1 nM (active) | 146 nM (active) |  |  |
| COc1cc(COC2OC(CO)C(O)C(O)C2O)cc(OC)c1O (stereo not given) | inactive | inactive |  |  |
| CC(=O)NCCNc1cc(Cl)nn2c(-c3cccc(S(=O)(=O)N(C)C)c3)c(C)nc12 | 1460 nM (active) | 1640 nM (active) |  |  |
| CC(=O)O[C@@H]1C[C@H](O)[C@@]23CO[C@H](O)[C@]1(C)C2C[C@@H](O)[C@]1(C)C3C(=O)[C@H](OC(C)=O)[C@@]2(C)[C@H](c3ccoc3)C[C@H]3O[C@]321 (stereo not given in full) | 38.5 nM (active) | 34.3 nM (active) |  |  |
| CC(C)(C#N)c1ccc(N2C(=O)OCc3cnc4ccc(-c5cnc6ccccc6c5)cc4c32)cc1 | 1030 nM (active) | 1460 nM (active) |  |  |
| NCC(=O)O | inactive | inactive |  |  |
| COc1ccc(/C=C/C(=O)O[C@@H]2[C@@H](O)[C@H](C)O[C@@H](OC3C4C=COC(O[C@@H]5O[C@H](CO)[C@@H](O)[C@H](O)[C@H]5O)C4C4(CO)OC34)[C@@H]2O)cc1OC (stereo not given in full) | inactive | inactive |  |  |
| Cc1c[nH]c2nccc(Oc3c(F)cc(Nc4cc(Cl)nc(N)n4)cc3F)c12 | 517 nM (active) | 731 nM (active) |  |  |
| Nc1ccc(-c2ccnc(NCCCNC(=O)c3c(Cl)cccc3Cl)n2)cc1 | 1300 nM (active) | 1300 nM (active) |  |  |
| CN1CCN(C(=O)c2ccc(Nc3nccc(-c4cccs4)n3)cc2Cl)CC1 | 731 nM (active) | 2060 nM (active) |  |  |
| CC1(C)CC[C@]2(C(=O)O)CC[C@]3(C)C(=CCC4[C@@]5(C)C[C@@H](O)[C@H](O)C(C)(C)C5CC[C@]43C)[C@@H]2[C@@H]1O (stereo not given in full) | inactive | inactive |  |  |
| CCOC(=O)COc1ccc2c(c1)C[C@@H](NC[C@H](O)c1cccc(Cl)c1)CC2 | 18400 nM (active) | 8200 nM (active) |  |  |
| CC(C)CCC[C@@H](C)[C@H]1CC[C@H]2[C@@H]3CC=C4C[C@@H](OC(=O)NCCN(C)C)CC[C@]4(C)[C@H]3CC[C@]12C | 20600 nM (active) | 16400 nM (active) |  |  |
| C=CC(C)(O)CO[C@@H]1O[C@H](CO)[C@@H](O)[C@H](O)[C@H]1O (stereo not given in full) | inactive | inactive |  |  |
